Tests used:
Assay in all cases: universal protein binding microarray (PBM); transcription factors of Arabidopsis thaliana; high values mean tight binding
Details in all cases: protein: recombinant; tags: GST; chain copies: 2; dsDNA, one strand shown
GST-ANAC092(1-176) = biological target: T1, GST-ANAC092(1-176) (Arabidopsis thaliana, UniProt Q9FKA0 1-176)
T1 sequence: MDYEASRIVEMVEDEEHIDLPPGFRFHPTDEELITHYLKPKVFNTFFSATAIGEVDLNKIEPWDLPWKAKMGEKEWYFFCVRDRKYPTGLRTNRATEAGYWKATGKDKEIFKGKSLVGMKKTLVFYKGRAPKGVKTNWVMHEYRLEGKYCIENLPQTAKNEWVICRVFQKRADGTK
In short: (§1)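 Binding is expressed as the normalised enrichment score (E-score). Proteins carrying a GST tag, whether NAC-domain, full-length or DNA-binding-domain forms, were induced in cells, and zinc acetate was added for zinc-finger proteins. After purification on glutathione–Sepharose 4B and quantification by A280 or anti-GST western blot, each was applied in duplicate at 200 to 500 nM final to custom all-10-mer Agilent 4 × 180K arrays made double-stranded by primer extension. Gapped and ungapped 8-mers were scored.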

GST-NTL6(1-168) = GST-NTL6(1-168) (Arabidopsis thaliana, UniProt Q9SCK6 1-168)
Sequence of GST-NTL6(1-168) (Q9SCK6 1-168): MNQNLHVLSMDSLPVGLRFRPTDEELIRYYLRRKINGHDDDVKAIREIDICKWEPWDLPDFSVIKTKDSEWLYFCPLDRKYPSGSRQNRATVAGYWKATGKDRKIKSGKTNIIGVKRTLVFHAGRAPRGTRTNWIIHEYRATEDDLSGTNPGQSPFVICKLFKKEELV
In short: as §1

GST-ANAC019 NAC domain = biological target: T2, GST-ANAC019 NAC domain (Arabidopsis thaliana, UniProt Q9C932 14-162)
T2 sequence: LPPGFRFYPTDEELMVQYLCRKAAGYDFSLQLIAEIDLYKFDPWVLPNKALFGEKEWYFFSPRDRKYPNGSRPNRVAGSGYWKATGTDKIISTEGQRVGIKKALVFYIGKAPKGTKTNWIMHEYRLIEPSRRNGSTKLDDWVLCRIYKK
In short: as §1

GST-ANAC055(1-171) = biological target: T3, GST-ANAC055(1-171) (Arabidopsis thaliana, UniProt Q9LDY8 1-171)
T3 sequence: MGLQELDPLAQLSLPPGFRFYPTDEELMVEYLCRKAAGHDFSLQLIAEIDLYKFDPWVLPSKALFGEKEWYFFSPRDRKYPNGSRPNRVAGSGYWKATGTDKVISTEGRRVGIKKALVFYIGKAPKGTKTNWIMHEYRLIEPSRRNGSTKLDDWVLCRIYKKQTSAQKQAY
In short: as §1

GST-ATAF1 NAC domain = biological target: T4, GST-ATAF1 NAC domain (Arabidopsis thaliana, UniProt Q39013 7-158)
T4 sequence: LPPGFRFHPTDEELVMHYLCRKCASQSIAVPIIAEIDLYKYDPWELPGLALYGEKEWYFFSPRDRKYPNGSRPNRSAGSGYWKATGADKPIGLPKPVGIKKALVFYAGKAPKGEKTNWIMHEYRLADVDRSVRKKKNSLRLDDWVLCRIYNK
In short: as §1

[1] = biological target: T5, GST-ANAC092(1-285) full length (Arabidopsis thaliana, UniProt Q9FKA0 1-285)
T5 sequence: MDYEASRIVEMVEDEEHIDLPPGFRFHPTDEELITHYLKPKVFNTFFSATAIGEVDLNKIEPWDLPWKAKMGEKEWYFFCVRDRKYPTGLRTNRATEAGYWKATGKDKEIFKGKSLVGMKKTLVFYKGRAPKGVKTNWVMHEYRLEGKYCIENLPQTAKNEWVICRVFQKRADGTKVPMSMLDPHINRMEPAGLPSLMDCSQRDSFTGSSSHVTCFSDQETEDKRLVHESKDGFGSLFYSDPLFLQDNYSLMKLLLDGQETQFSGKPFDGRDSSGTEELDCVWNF
In short: as §1

GST-NAP(1-166) = biological target: T6, GST-NAP(1-166) (Arabidopsis thaliana, UniProt O49255 1-166)
T6 sequence: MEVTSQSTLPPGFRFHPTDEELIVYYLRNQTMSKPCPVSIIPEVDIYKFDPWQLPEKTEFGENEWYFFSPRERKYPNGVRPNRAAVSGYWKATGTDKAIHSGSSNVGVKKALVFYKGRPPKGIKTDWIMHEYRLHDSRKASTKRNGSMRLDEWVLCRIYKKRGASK
In short: as §1

GST-NST2(1-184) = biological target: T7, GST-NST2(1-184) (Arabidopsis thaliana, UniProt Q9M274 1-184)
T7 sequence: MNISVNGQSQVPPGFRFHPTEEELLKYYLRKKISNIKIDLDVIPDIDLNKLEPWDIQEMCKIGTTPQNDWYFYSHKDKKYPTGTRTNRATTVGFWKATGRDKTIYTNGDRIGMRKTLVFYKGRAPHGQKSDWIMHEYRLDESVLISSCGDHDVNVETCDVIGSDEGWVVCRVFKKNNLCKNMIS
In short: as §1

GST-NTL8 NAC domain = biological target: T8, GST-NTL8 NAC domain (Arabidopsis thaliana, UniProt Q9XIN7 14-156)
T8 sequence: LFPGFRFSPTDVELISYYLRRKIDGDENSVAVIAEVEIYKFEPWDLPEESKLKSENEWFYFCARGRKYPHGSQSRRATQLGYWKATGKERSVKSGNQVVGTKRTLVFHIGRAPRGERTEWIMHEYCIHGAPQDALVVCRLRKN
In short: as §1

GST-SND1(1-203) = biological target: T9, GST-SND1(1-203) (Arabidopsis thaliana, UniProt Q9LPI7 1-203)
T9 sequence: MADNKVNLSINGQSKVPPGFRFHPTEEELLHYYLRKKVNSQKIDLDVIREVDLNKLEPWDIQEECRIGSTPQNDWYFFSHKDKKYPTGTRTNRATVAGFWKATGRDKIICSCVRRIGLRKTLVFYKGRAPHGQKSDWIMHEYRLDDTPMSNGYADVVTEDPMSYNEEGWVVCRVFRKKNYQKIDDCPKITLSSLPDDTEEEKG
In short: as §1

GST-VND3 NAC domain = biological target: T10, GST-VND3 NAC domain (Arabidopsis thaliana, UniProt Q9FH59 12-162)
T10 sequence: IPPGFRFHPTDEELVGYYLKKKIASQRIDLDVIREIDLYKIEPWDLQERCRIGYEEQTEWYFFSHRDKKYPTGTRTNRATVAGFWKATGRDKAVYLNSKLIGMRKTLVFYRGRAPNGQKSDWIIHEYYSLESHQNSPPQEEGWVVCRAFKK
In short: as §1

GST-VND7 NAC domain = biological target: T11, GST-VND7 NAC domain (Arabidopsis thaliana, UniProt Q9C8W9 9-158)
T11 sequence: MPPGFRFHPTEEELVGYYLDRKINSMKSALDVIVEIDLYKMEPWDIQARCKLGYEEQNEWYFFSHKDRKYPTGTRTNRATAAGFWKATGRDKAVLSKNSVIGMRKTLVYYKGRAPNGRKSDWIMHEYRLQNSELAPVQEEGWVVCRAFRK
In short: as §1

Row | Sequence | binding signal (GST-ANAC092(1-176)) [E-score] | binding signal (GST-NTL6(1-168)) [E-score] | binding signal (GST-ANAC019 NAC domain) [E-score] | binding signal (GST-ANAC055(1-171)) [E-score] | binding signal (GST-ATAF1 NAC domain) [E-score] | binding signal [1] [E-score] | binding signal (GST-NAP(1-166)) [E-score] | binding signal (GST-NST2(1-184)) [E-score] | binding signal (GST-NTL8 NAC domain) [E-score] | binding signal (GST-SND1(1-203)) [E-score] | binding signal (GST-VND3 NAC domain) [E-score] | binding signal (GST-VND7 NAC domain) [E-score]
1 | CACGCAAA | 0.487 | 0.107 | 0.421 | 0.348 | 0.292 | 0.486 | 0.385 | 0.389 | 0.0878 | 0.426 | 0.396 | 0.419
2 | ACACGCTA | 0.484 | 0.0935 | 0.16 | 0.193 | 0.116 | 0.49 | 0.194 | 0.4 |  | 0.438 | 0.079 | 0.104
3 | AATTCCGT | 0.274 | 0.169 | 0.456 | 0.429 | 0.358 | 0.247 | 0.379 | 0.179 | 0.105 | 0.122 | 0.414 | 0.382
4 | TACACGCA | 0.467 | 0.0803 | 0.415 | 0.382 | 0.369 | 0.463 | 0.375 | 0.363 |  | 0.385 | 0.404 | 0.385
5 | GGAAGCAA | 0.318 | 0.36 | 0.117 | 0.136 | 0.137 | 0.405 | 0.0755 | 0.242 | 0.269 | 0.385 | 0.118 | 0.0735
6 | ATAGCGTG | 0.464 | 0.0569 | 0.174 | 0.167 | 0.128 | 0.47 | 0.105 | 0.332 |  | 0.418 | 0.218 | 0.15
7 | CAAGTTAC | 0.371 | 0.256 | 0.163 | 0.178 | 0.134 | 0.411 | 0.144 | 0.238 | 0.167 | 0.323 | 0.254 | 0.184
8 | ACGCAACA | 0.473 | 0.0917 | 0.408 | 0.35 | 0.292 | 0.484 | 0.399 | 0.4 | 0.0984 | 0.467 | 0.347 | 0.406
9 | GTGACGTA | 0.447 | 0.0989 | 0.375 | 0.36 | 0.39 | 0.452 | 0.417 | 0.311 |  | 0.467 | 0.365 | 0.413
10 | GCGTGTAA | 0.444 | 0.0655 | 0.297 | 0.222 | 0.201 | 0.438 | 0.155 | 0.275 |  | 0.347 | 0.246 | 0.2
11 | GTGAAGAA | 0.238 | 0.244 | 0.305 | 0.215 | 0.316 | 0.197 | 0.164 | 0.129 | 0.403 | 0.182 | 0.304 | 0.288
12 | ACGTAACT | 0.443 | 0.174 | 0.48 | 0.451 | 0.444 | 0.424 | 0.474 | 0.251 | 0.247 | 0.325 | 0.466 | 0.474
13 | AACACGCC | 0.391 | 0.094 | 0.238 | 0.253 | 0.0901 | 0.431 | 0.184 | 0.144 |  | 0.144 | 0.1 | 0.0653
